One may read the AC50 as the concentration giving half of the maximal activity seen.

The text below walks through data of PubChem BioAssay AID1851 (National Center for Advancing Translational Sciences (NCATS), 2009).

SMILES strings stand for the structures. Among all 16,000 compounds or so, about 5,800 (36%) were called active. Inconclusive results (about 23%) are left out. The list shows a part of the results. Unmarked numbers belong to inactive results. Calls follow the shape of the dose curve; as a rule, active = well fitted curve in the direction sought with a large enough effect; inconclusive = small, poorly fitted or top-dose-only effect, or effect the other way; inactive = no such curve, though single readings can be large or run the other way.
% is scaled to controls: 0 for no effect and ±100 for the full control effect.

Cytochrome P450 2C19 (Homo sapiens), sequence (P33261 whole entry, looked up): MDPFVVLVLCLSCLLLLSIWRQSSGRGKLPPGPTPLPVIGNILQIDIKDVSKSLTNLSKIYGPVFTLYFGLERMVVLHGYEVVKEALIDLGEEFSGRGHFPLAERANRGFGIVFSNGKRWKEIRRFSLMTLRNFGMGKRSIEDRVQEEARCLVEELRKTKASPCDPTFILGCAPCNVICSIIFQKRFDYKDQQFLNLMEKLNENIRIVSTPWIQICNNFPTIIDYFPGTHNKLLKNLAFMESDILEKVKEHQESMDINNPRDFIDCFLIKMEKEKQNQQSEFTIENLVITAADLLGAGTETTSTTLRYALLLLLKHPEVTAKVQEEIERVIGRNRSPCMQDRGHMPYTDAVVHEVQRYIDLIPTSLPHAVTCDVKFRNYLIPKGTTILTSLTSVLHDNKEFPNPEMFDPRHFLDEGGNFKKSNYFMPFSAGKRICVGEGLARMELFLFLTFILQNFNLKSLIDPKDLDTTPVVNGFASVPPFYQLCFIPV

This test addresses Cytochrome P450 2C19 (Homo sapiens) (UniProt P33261). As to the kind of experiment: Cytochrome panel assay with activity outcomes. The conditions noted are these: recombinant CYP, pro-luciferin dealkylation, luminescence, p450-cyp2c19; series mostly up to 57.1 µM; activity, negative = inhibition: at the top concentration.
Take `Cn1ccnc1C[C@@](C)(O)c1ccccc1`: the activity, negative = inhibition is -6.82% [at 11.4 µM].

Turning to `NCC[C@H](N)C(=O)O`, the activity, negative = inhibition was -4.53% [at 11.4 µM]. Take `Cc1ccc(C)n1N1C(=O)/C(=C\c2ccc(Cl)cc2)SC1=S`: the AC50 is 7.94 µM (active). For `CC(C)CCNC(=S)NC1CCCC1`, the AC50 was 10 µM (active). For the compound `O=C1[C@H]2[C@H]3[C@H](O)[C@H](O)C/C(=N/OC[C@@H](O)COCc4ccco4)[C@@H]3CC[C@@H]2C(=O)N1C1CCCCC1`, the “activity, negative = inhibition” value was 9.78% [at 11.4 µM]. As for `O=[N+]([O-])C1=CC=C2C(=NC3(CCCCC3)N2O)C1=NC1CCCCC1`, the AC50 was 3.16 µM (active). On to `Cn1c(CCNC(=O)c2ccccc2Cl)n[nH]c1=S`, for which the “activity, negative = inhibition” value was 22.3%. Take `O=C(c1ccco1)N1CCC2(CC1)CN(C(c1ccccc1)c1ccccc1)C2`: the “activity, negative = inhibition” value is -40.8%. `Clc1ccccc1-c1nc(-n2ccnc2)c2ccccc2n1`: the AC50 is 7.94 µM (active). The same measure, in the same setting: next, `COc1ccccc1CCn1c(=O)c(-c2ccc(Cl)cc2)nc2cncnc21`: 0.398 µM (active).

On to `Cc1cc(N=Cc2c(CO)cnc(C)c2O)c(N=Cc2c(CO)cnc(C)c2O)cc1C.[Zn]`, for which the activity, negative = inhibition was -22.1% [at 11.4 µM]. As for `CC(C)C(=O)N1CCN(c2ccccc2NC(=O)c2cccc(Cl)c2)CC1`, the half-maximal activity concentration (AC50) was 14.1 µM (active). For `O=C(NNC(=O)C1CCN(S(=O)(=O)c2ccc(Cl)cc2)CC1)c1ccc(Cl)cc1`, the “activity, negative = inhibition” value is 22.2%. With `COc1ccc(NC(=O)CN2CCN(CC(=O)Nc3ccccc3Cl)CC2)cc1`, the concentration at half-maximal activity (AC50) was 1.41 µM (active). Consider `O=C(CSc1cccc2cccnc12)OCC(=O)c1ccccc1`, for which the half-maximal activity concentration (AC50) was 10 µM (active).

In the case of `COc1cc(C2C(=O)N(C3CCCC3)CC(=O)N2Cc2ccco2)ccc1OC(C)C` (stereo not given), the AC50 is 4.47 µM (active).

Consider `O=C(O)c1cc(S(=O)(=O)NCC2CCCO2)ccc1Cl` (stereo not given), for which the “activity, negative = inhibition” value was 8.86%. Turning to `O=c1c(-c2cccc(Cl)c2)nc2cncnc2n1C1CC1`, the “activity, negative = inhibition” value was -21.7%.

Take `CC(C)CN1CCC2(CC1)CCN(C(=O)c1cccn1C)CC2`: the “activity, negative = inhibition” value was 28.4%. As for `N#Cc1c(Cl)cccc1-n1ccnc1`, the AC50 is 8.91 µM (active). Take `Cc1oc(-c2ccccc2)cc1C(=O)Nc1ccc(N(C)C)cc1`: the AC50 is 5.62 µM (active). As for `O=C(C1CCN(S(=O)(=O)N2CCOCC2)CC1)N1CCN(c2ccccc2)CC1`, the AC50 was 25.1 µM (active). As to `c1ccc(-c2c3ccccc3nc3[nH]c4ccccc4c23)cc1`, the AC50 was 10 µM (active).

Consider `CCOC(=O)C1=C(c2ccccc2)OC(N)=C(C#N)C1c1ccc(Cl)s1` (stereo not given), for which the AC50 is 0.398 µM (active).

On to `COc1ccc2[nH]cc(CCNc3ncncc3-c3cccnc3)c2c1`, for which the AC50 was 3.16 µM (active).

As to `CCN1C(=O)CC(N2CCN(CC(=O)NC(C)C)CC2)C1=O` (stereo not given), the “activity, negative = inhibition” value was -9.22%. Regarding `Cc1nc(S(=O)(=O)c2cccc(Cl)c2)nc2c1CCC2`, the AC50 is 15.8 µM (active).

For the compound `CCCC1(C(=O)OC)C=C2C(=C(C(C)C)C(=O)C2C)CN1` (stereo not given), the “activity, negative = inhibition” value was -39.5%. Consider `Cn1c(=O)c2[nH]c([C@@H]3CC(=O)C[C@H](c4nc5c([nH]4)c(=O)n(C)c(=O)n5C)N3)nc2n(C)c1=O`, for which the activity, negative = inhibition was 1.66% [at 11.4 µM].

As for `CCNc1ncc2nc(-c3ccc(OC)cc3)c(=O)n(-c3ccc(OC)cc3)c2n1`, the “activity, negative = inhibition” value was 9.96%. With `CC(=O)CC(=O)[C@@]1(O)CC[C@@H]2[C@@H]3C=C(C)C4=CC(=O)CC[C@@H]4[C@H]3CC[C@]21C`, the AC50 is 5.01 µM (active).

Regarding `COC(=O)c1ccc(Oc2cc(C)nc(-n3nc(C)cc3C)n2)cc1`, the AC50 was 7.94 µM (active). On to `CS[C@@H](CC(=O)O)C(=O)O`, for which the activity, negative = inhibition is 17.7% [at 11.4 µM]. As for `C=CCN=C1CC(C)(C)CC(=O)/C1=C(/O)CCC(=O)OC`, the AC50 is 14.1 µM (active). Regarding `O=C(O)CC/C=C\CC[C@H]1[C@@H](N2CCCCC2)[C@@H](O)C[C@@H]1OCc1ccc(-c2ccccc2)cc1`, the “activity, negative = inhibition” value was 12.9%. On the same count and under the same terms, with `Cc1cc(Cl)ccc1OCC(=O)Nc1nc(N)nc(N)n1` the figure was 8.03% [at 11.4 µM]. `C/C(=N/NC(=O)Cc1cccn1C)c1ccccc1`: the AC50 was 10 µM (active).

`C(/C=C\c1ccccc1)=Nc1ccc2c(c1)Cc1ccccc1-2`: the AC50 was 3.98 µM (active). Consider `CCC(Sc1nc2n[nH]c(C)c2c(=N)n1-c1cccc(Cl)c1)C(=O)NCCOC` (stereo not given), for which the AC50 was 10 µM (active).

In the case of `COCCn1c(=O)cnc2cnc(Oc3ccccc3)nc21`, the half-maximal activity concentration (AC50) was 10 µM (active).

`Cc1ccc(SCCNC(=O)c2ccc(C)c(S(=O)(=O)Nc3ccccc3C)c2)cc1`: the AC50 is 2.51 µM (active). In the case of `Cc1nc2cnc(Oc3cccc(Cl)c3)nc2n(C[C@H]2CCCO2)c1=O`, the “activity, negative = inhibition” value was -16.9%. Consider `CCn1c(SCC(=O)c2ccc3ccccc3c2)nnc1-c1cccs1`, for which the AC50 is 0.708 µM (active). In the case of `Cc1nc(SCC(=O)c2cc3ccccc3oc2=O)c(C#N)c(C)c1C(=O)Nc1ccccc1`, the “activity, negative = inhibition” value was 7.27%. The same measure, in the same setting: next, `O=C(O)[C@H]1CCCNC1`: -20.1%. As for `Cc1nc2cnc(Oc3cccc(Cl)c3)nc2n(CCC#N)c1=O`, the “activity, negative = inhibition” value was -38%.

With `CC(C)OC(=O)c1cc2c(OC[C@@H](O)CNC(C)(C)C)cccc2[nH]1`, the “activity, negative = inhibition” value was -10.6%.

On to `COc1ccc(O)c(/C=N/NC(=O)c2ccc(OCc3cccc(Br)c3)cc2)c1`, for which the “activity, negative = inhibition” value is -4.51%. Same read-out and setting: with `CO[C@@H]1COC(=O)C/C=C\[C@@H](C)COC(=O)[C@H](COCc2ccccc2)NC(=O)C/C=C\[C@H]1C` the figure was -16.4% [at 11.4 µM]; with `C[C@@H]1[C@H]2CC[C@@H]3[C@@H]4CC=C5C[C@@H](N(C)C)CC[C@]5(C)[C@@H]4CC[C@@]32CN1C`, -42.1% [at 25.6 µM].
